Measurements from PubChem BioAssay (NCI).
The panel holds about 79,000 compounds, 15% with a hit somewhere; the sample as a whole holds those more often. Unmarked numbers belong to inactive results. Activity calls are given as the source filed them. Rule as the data show it: active = growth inhibition above about 70%; inactive = the rest.

Columns and labels:
[1] = NCI Yeast Anticancer Drug Screen. Data for the rad50 strain (AID 155);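 also: 0% = growth of vehicle-only cultures of the same strain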; settings: S. cerevisiae rad50 strain growth inhibition; at 50.0 µM; stronger effect = higher value
Method in brief: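 Relative growth inhibition (compound vs vehicle) was measured in yeast with a defined repair-gene alteration.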

[2] = NCI Yeast Anticancer Drug Screen. Data for the mec2-1 strain (AID 157); settings: S. cerevisiae mec2-1 strain, at 50.0 µM, stronger effect = higher value
Method in brief: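 Using mec2-1 yeast: add compound, measure growth, express inhibition versus vehicle-treated cultures.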

[3] = NCI Yeast Anticancer Drug Screen. Data for the sgs1 mgt1 strain (AID 161);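 also: 0% = growth of cultures given vehicle only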; settings: S. cerevisiae sgs1 mgt1 strain, at 50.0 µM, stronger effect = higher value
Method in brief: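 This yeast growth screen uses a strain with defined DNA-repair lesions; compound-treated growth is compared with vehicle-treated growth.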

[4] = NCI Yeast Anticancer Drug Screen. Data for the cln2 rad14 strain (AID 165);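 also: 0% = growth equal to vehicle treated cultures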; settings: S. cerevisiae cln2 rad14 strain, at 50.0 µM, stronger effect = higher value
Method in brief: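 Yeast strain cln2 rad14, bearing defects in cell cycle control and DNA repair, serves as the test system; values reflect growth inhibition compared with vehicle.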

[5] = NCI Yeast Anticancer Drug Screen. Data for the bub3 strain (AID 167); settings: S. cerevisiae bub3 mutant strain, at 50.0 µM, stronger effect = higher value
Method in brief: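 Screening used yeast with an engineered genetic alteration affecting cell cycle control. Compound-exposed cultures were compared with vehicle cultures, and reduced growth was taken as inhibition.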

[6] = NCI Yeast Anticancer Drug Screen. Data for the mlh1 rad18 strain (AID 175); settings: S. cerevisiae mlh1 rad18 strain growth inhibition; at 50.0 µM; stronger effect = higher value
Method in brief: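 Steps: expose repair-defective yeast to compound; measure growth; express inhibition against vehicle-treated controls.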

SMILES | growth inhibition [1] | growth inhibition [2] | growth inhibition [3] | growth inhibition [4] | growth inhibition [5] | growth inhibition [6]
C[C@]12CC[C@H]3[C@@H](CCC4=C[C@@H](OC5OCC(OC6OC(CO)C(O)C(O)C6O)C(O)C5O)CC[C@@]43C=O)[C@@]1(O)CCC2C1=CC(=O)OC1 (some centres not stated) | -31.8% | -20.4% | -29.6% | -4.1% | -16.7% | 2.2%
CC(Br)C(=O)C(CCN(C)C)(c1ccccc1)c1ccccc1 (configuration not stated) | 17.6% | -0.05% | 7.95% | -6.4% | 21.8% | 17.1%
OC1CCN(C2(c3ccccc3)CCCCC2)CC1 | -13.9% | 1.45% | -1.85% | -4.25% | -6.1% | 0.15%
c1cc[c]([Pb]([S]c2ccccn2)([c]2ccccc2)[c]2ccccc2)cc1 | 99.2% (active) | 99.1% (active) | 99.5% (active) | 99% (active) | 99% (active) | 99.2% (active)
COc1oc(C2C/C(=C/C(C)=C/C(C)=C/C(C)=C/c3ccc([N+](=O)[O-])cc3)CO2)c(C)c(=O)c1C (configuration not stated) | 1.15% | -4.75% | -9.4% | -6.85% | -8.15% | -33%
Cc1cccc(NC2=NCCO2)c1Cl | -20.4% | -25.8% | -11% | 24.9% | -9.3% | -27.3%
CN(C)NP(=O)(NN(C)C)c1ccccc1 | -49.9% | -18.1% | -22.4% | -67.8% | -1.6% | -14.4%
OC(Cc1ccccn1)C(Cl)(Cl)Cl (configuration not stated) | -10.2% | -13.5% | -1.7% | -15.6% | 4.35% | 3.9%
COc1cc(N(CCCl)CCCl)c(OC)cc1C=Nc1cccc(Cl)c1 | 31.4% | 10.3% | 44.4% | 10.6% | 24.6% | 34.2%
S=C1c2ccc(Cl)cc2-n2cnnc2C2CSCN12 (configuration not stated) | -4.1% | 10.8% | 7.9% | 0.9% | -6.1% | 26.4%
CC(=O)CC(C)=O.CC(=O)CC(C)=O.[O]=[V] | -60.2% | -58% | -57.8% | -153% | -54.6% | -53.2%
O[C@H](c1ccccc1)[C@@H](c1ccccc1)N1CCCCC1 | -9.85% | -11.9% | -3.65% | -28% | 41.9% | -11.6%
N.N.N.N.O=N[O-].O=N[O-].[Cl-].[Co+3] | 4.25% | 16.1% | 2.55% | 36.1% | 7.25% | 0.2%
CC(=O)NC1C([Se][As](C)C)OC(COC(C)=O)C(OC(C)=O)C1OC(C)=O (configuration not stated) | -15.2% | -20.4% | 23.6% | -7.3% | -2.95% | -6.5%
Cc1nnn[n-]1.N.N.N.N.N.[Cl-].[Co+3] | 3.15% | -6.95% | -9.55% | 2.4% | -0.15% | -16.5%
CN1C(c2cccnc2)=NCC12CCCC2 | -2.95% | -10.1% | 6.45% | -17.2% | -10.2% | -9.45%
CCCCCCC(Cn1ccnc1)c1ccc(Br)cc1 (configuration not stated) | 98.2% (active) | 98.8% (active) | 95.8% (active) | 98.3% (active) | 99.5% (active) | 91.7% (active)
CC(=O)OC(C[N+](=O)[O-])C(Cl)(Cl)Cl (configuration not stated) | 5.7% | 3.25% | 2.25% | -0.7% | 8.4% | 2.95%
COc1cc2cc(c1Cl)N(C)C(=O)CC(OC(=O)C(C)C)C1(C)OC1C(C)C1CC(O)(NC(=O)O1)C(OC)/C=C/C=C(C)C2 (configuration not stated) | -15.9% | -9.9% | -19.4% | -22.8% | -21.2% | -3.7%
ClCCN(CCCl)c1ccc(/C=N/N=C2c3ccccc3-c3ccccc32)cc1 | -21.6% | -7.05% | -6.2% | -2.95% | -18.9% | -4.5%
Cc1nc2ccccc2c(=O)n1-c1ccccc1 | -13.6% | -15.9% | 0% | 15.9% | 10.9% | -3.8%

SMILES | growth inhibition [1] | growth inhibition [2] | growth inhibition [3] | growth inhibition [4] | growth inhibition [5] | growth inhibition [6]
CC[C@@H]1C[C@H]2CC3c4[nH]c5ccc(O)cc5c4CCN(C2)C31 | 3.4% | -24.4% | 23.6% | 5.35% | -1.45% | 5.6%
COc1ccccc1P(=S)(c1ccccc1)c1ccccc1 | 31% | 24.3% | 17.6% | 38% | 27.2% | 24.2%
CC(=O)C(=[N+]=[N-])C(=O)N(C)CCC#N | -7.3% | 6.25% | 11.2% | 13.7% | 7.25% | 20.9%
C[N+]1(C)C2CCC1CC(O)C2 (configuration not stated) | 5.45% | -9.85% | 3.55% | 23.1% | -6.35% | 3.6%
CC/C(=C(/CC)c1ccc(OP(=O)(Cl)N(CCCl)CCCl)cc1)c1ccc(OP(=O)(Cl)N(CCCl)CCCl)cc1 (configuration not stated) | -2.35% | -18% | -8.3% | -1.9% | -2.45% | 37.5%
CC1OC(n2cc(C(N)=O)c3c(N)ncnc32)C(O)C1O (configuration not stated) | 19.4% | 20.9% | 3.75% | 16.9% | 14.2% | 20.1%
C=C(C(=C)P(=S)(C(C)C)C(C)C)P(=S)(C(C)C)C(C)C | -8.65% | -10.6% | 4.75% | 24.1% | -7% | -3.45%
COc1cc(C2c3cc4c(cc3[C@@H](OC)[C@H]3COC(=O)C23)OCO4)cc(OC)c1O (some centres not stated) | 89.5% (active) | 90% (active) | 86.4% (active) | 85.1% (active) | 89.3% (active) | 88.7% (active)
Clc1ccc(N2CCN(c3ccc(Cl)cc3)CC2)cc1 | -20.1% | 1.45% | -6.75% | 1.25% | -6.9% | 6.05%
N[C@@H]1CCCC[C@@H]1N.O=P([O-])([O-])CN(CP(=O)([O-])[O-])CP(=O)([O-])[O-].[Pt+2] | -5.05% | -6.4% | -10.2% | 14.9% | -0.1% | -21.1%
COC[n+]1cccc(C2CCC[N+]2(C)C)c1 (configuration not stated) | 6.35% | 1.25% | 6.8% | 9.9% | 1.8% | 15.5%
CS(=O)(=O)Oc1c(Cl)cc(S(=O)(=O)F)cc1Cl | 66.2% | 75% (active) | 82.8% (active) | 45.6% | 53.5% | 40.1%
O=[N+]([O-])c1ccc2c(c1)[O][Sn]([I])([I])[O]2 | -6% | -3.95% | 8.8% | 6.7% | 1.95% | -3.9%
CCN(CC)C(=O)CCNC(C)Cc1c[nH]c2ccccc12 (configuration not stated) | -4.1% | -13.7% | 39.9% | 22.1% | 8.85% | -37.5%
CCOP(C)(=O)C(N)Cc1ccc(OC)c(OC)c1 (configuration not stated) | -39.6% | -59.5% | -40.1% | -16.4% | 1.1% | -34.5%
CC(=O)C(I)C(C)=O.[Cr] | 2.45% | -18.9% | 8.6% | 16.4% | 14.4% | 5.4%
NC1CC=C(COC(=O)C(O)(c2ccccc2)C2CC2)CC1 (configuration not stated) | -12.9% | -14.7% | -23.6% | 3.65% | -7.4% | -31.4%
O=P(O)(Nc1ccccc1)Nc1ccccc1 | 21.7% | 33.4% | 21% | -15.1% | 25.3% | 15.3%
CP1(=S)CCC2=C1CCc1cc(O)ccc12 (configuration not stated) | 14.4% | -31.8% | 0.4% | -29.8% | -3.65% | 21.4%
C=CCN1CN(c2ccccc2)C2(CCN(CCCC3(c4ccc(F)cc4)OCCO3)CC2)C1=O | -18.1% | -7.55% | 1.4% | 0.4% | 0.7% | -13.8%
CCOc1cc(CCNC)c2c(ccc3ccc(OC)c(O)c32)c1OC | 27.2% | -0.4% | 4.75% | 26.9% | -7.2% | -36.8%
